Only some compounds are listed: those with a hit (about 3.5% of all), similar ones and a draw of the others.
TEAD-YAP inh: TEAD-YAP interaction inhibition; inhibition, % at 9.12 µM; actives 1.4% (n = 640,000); AID 1259422; HEK-TIYL cells, TEAD-Gal4/YAP UAS-luciferase luminescence; in the data active = inhibition above about 32%
MITF inh: inhibitors of human MITF; actives 0.91% (n = 650,000); AlphaScreen MITF homodimerization, bead proximity signal; O75030; inhibition, % at 2.6 µM; in the data active = inhibition above about 50%
FBW7 act: activators of human E3 ligase FBW7; Q969H0; AlphaScreen FBW7–phospho-cyclin E peptide binding, activator screen; normalized activity (activation), % at 26.1 µM; actives 0.13% (n = 650,000); in the data active = normalized activity above about 1.9%;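 also: purified mutant Fbw7 with reduced substrate affinity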
Target sequence (Q969H0 whole entry, looked up): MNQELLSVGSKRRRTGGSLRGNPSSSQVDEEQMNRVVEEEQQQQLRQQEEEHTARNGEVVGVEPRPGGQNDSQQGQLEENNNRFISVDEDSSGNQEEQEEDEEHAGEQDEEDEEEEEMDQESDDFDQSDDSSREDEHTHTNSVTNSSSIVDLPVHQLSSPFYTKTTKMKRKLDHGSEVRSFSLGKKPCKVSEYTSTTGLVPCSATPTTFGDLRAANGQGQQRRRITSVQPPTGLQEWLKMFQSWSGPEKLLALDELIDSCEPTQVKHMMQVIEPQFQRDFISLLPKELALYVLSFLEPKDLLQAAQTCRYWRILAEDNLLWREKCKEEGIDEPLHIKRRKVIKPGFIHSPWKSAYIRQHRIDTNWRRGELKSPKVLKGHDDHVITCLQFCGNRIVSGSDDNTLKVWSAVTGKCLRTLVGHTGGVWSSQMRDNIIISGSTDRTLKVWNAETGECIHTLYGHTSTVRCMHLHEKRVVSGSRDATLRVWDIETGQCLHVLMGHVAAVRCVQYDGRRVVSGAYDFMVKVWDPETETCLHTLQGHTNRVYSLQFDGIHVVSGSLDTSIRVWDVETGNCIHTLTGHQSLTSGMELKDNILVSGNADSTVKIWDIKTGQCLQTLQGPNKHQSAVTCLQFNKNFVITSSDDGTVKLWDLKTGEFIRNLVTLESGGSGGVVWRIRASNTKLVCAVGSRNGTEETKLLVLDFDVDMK
GPR151 activ: activates the human receptor GPR151; AID 1508602; PathHunter beta-arrestin GPR151 cells, luminescence; actives 1% (n = 650,000); activation, % at 11.2 µM; Q8TDV0; in the data active = activation above about 4.9%
MITF confirm: human MITF inhibition, confirmation. shares compounds with MITF inh. AlphaScreen MITF homodimerization, biotin/His-MITF beads. inhibition, % at 2.6 µM. actives 16% (n = 4,700). AID 1259372;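 active = inhibition above a cutoff derived from the DMSO control wells, cut at about 28% in these data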;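 also: inhibitors lower the bead chemiluminescence by keeping MITF from dimerizing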
AlphaScreen intf2: AlphaScreen optical interference, counter-screen | shares compounds with MITF inh | LysRS AlphaScreen counterscreen, signal interference, triplicate | inhibition, % at 2.6 µM | actives 7.6% (n = 4,700) | AID 1259376;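 active = inhibition above a cutoff derived from the DMSO control wells, cut at about 30% in these data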
Hits are given with their value; – = inactive; · = no result given.

SMILES	TEAD-YAP inh	MITF inh	FBW7 act	GPR151 activ	MITF confirm	AlphaScreen intf2
COc1ccc(CN2CCN(Cc3ccccc3C)CC2)cc1	–	75	–	–	–	–
OCCN1CCN(Cc2ccccc2Br)CC1	–	–	–	–	·	·
CCc1cccc(CC)c1N1C(=O)CC(=O)NC1=S	–	–	–	–	·	·
O=C(Cc1ccccc1)N1CCN(Cc2cccc(F)c2)CC1	–	54	–	–	–	–
Fc1ccc(CNCCc2c[nH]c3ccccc23)cc1F	–	54	–	–	–	–
c1ccc(CN2CCN(C3CCCCC3)CC2)cc1	–	75	–	–	–	–
O=C(COc1ccc(Cl)cc1)N1CCN(Cc2cccc(F)c2)CC1	–	68	–	–	–	–
Fc1ccc(F)c(CN2CCN(Cc3ccccc3)CC2)c1	–	–	–	–	·	·
O=[N+]([O-])c1ccccc1CN1CCN(Cc2ccccc2Br)CC1	–	58	–	–	–	–
Cc1[nH]c2c(C(C)C)cccc2c1CCN	91	–	–	–	·	·
O=c1[nH]c(=O)n(Cc2ccccc2Cl)c(O)c1/C=C1\C=CC=N1	52	–	–	–	·	·
COCC1=C(C#N)C2(C(=O)Nc3ccccc32)C(C(=O)OC)=C(N)O1 (centres undefined)	–	–	–	–	·	·
N=C1c2ccccc2CN1CCSC(F)(F)F	–	–	–	–	·	·
C=C(C)[C@H]1Cc2c(ccc3c2O[C@@H]2COc4cc(OC)c(OC)cc4[C@@H]2C3=O)O1	70	–	–	–	·	·
O=C(Cc1ccccc1)N1CCN(Cc2ccccc2Cl)CC1	–	57	–	–	–	–
CC(C)CN1CCN(Cc2ccc(F)c(F)c2)C(CCO)C1 (centres undefined)	–	–	–	–	·	·
CC(C)N1CCN(Cc2cccc(F)c2)CC1	–	62	–	–	–	–
COc1ccccc1CN1CCN(C(=O)COc2ccccc2)CC1	–	–	–	–	·	·
Cc1ccccc1CN1CCN(C(C)C)CC1	–	78	–	–	–	–
O=C(Nc1ccc(Br)cc1C(=O)c1ccccc1Cl)c1ccccc1Br	–	–	–	–	·	·
COc1ccc(CCNCc2ccccc2O)cc1	–	–	–	–	·	·
Fc1ccc(CN2CCN(Cc3ccccc3Cl)CC2)cc1	–	70	–	–	–	30
COc1ccccc1CN1CCN(Cc2ccccc2OC)CC1	–	75	–	–	–	–
Cc1ccc(-n2c(/C=C/c3ccc(F)c(F)c3)nc3ccccc3c2=O)cc1C	–	–	–	–	·	·
O=c1c2ccccc2nc(-c2cccnc2)n1-c1ccc(Br)cn1	–	–	–	–	·	·
SMILES	TEAD-YAP inh	MITF inh	FBW7 act	GPR151 activ	MITF confirm	AlphaScreen intf2
CC(=O)Oc1ccc(/C=C/c2cc(OC(C)=O)cc(OC(C)=O)c2)cc1	96	–	–	–	·	·
O=C1C[N+]2(Cc3ccccc3[N+](=O)[O-])CCC1CC2	–	–	–	–	·	·
O=C1NC(=S)N(c2cccc(F)c2)C(=O)/C1=C/c1ccc(Br)o1	–	84	–	–	·	·
COc1ccc(CN2CCN(Cc3ccccc3Cl)CC2)cc1Br	–	78	–	–	–	–
O=C(COc1ccc(Br)cc1)N1CCN(Cc2ccccc2)CC1	–	–	–	–	·	·
CCCCCCC[n+]1ccc(-c2cc[n+](CCCCCCC)cc2)cc1	–	–	–	–	·	·
Fc1ccccc1CN1CCN(Cc2ccccc2Cl)CC1	–	65	–	–	–	–
N/C(=N\[N+](=O)[O-])N/N=C/c1ccc(O)c(O)c1	–	87	–	–	·	·
Brc1ccc(CNCCc2ccc3c(c2)OCO3)cc1	–	–	–	–	·	·
CNC(=S)Nc1ccc(Br)cc1Cl	–	–	–	–	·	·
COc1ccccc1CN1CCN(Cc2ccccc2F)CC1	–	–	–	–	·	·
CCN1CCN(Cc2ccc(OC)cc2)CC1	–	–	–	–	·	·
O=c1c2ccc(Cl)cc2[nH]c(=S)n1-c1ccccc1	–	–	–	–	·	·
CN1CC=C(c2noc(CCC(=O)Nc3ccc(Cl)cc3)n2)CC1	–	73	–	–	68	46
CC(C)(C)C1CCC(N2CC3CC(C2)c2cccc(=O)n2C3)CC1 (centres undefined)	–	–	–	–	·	·
Clc1ccc(CN2CCN(Cc3ccccc3Cl)CC2)cc1	–	78	–	–	–	–
CN1/C(=C/C=C/c2oc3ccccc3[n+]2C)Oc2ccccc21 (tested in a mixture with another compound)	79	–	–	–	·	·
O=[N+]([O-])c1ccc(CN2CCN(Cc3ccccc3)CC2)cc1	–	57	–	–	–	–
CC(=O)c1ccc(N2CCN(Cc3cccc(C)c3)CC2)cc1	–	–	–	–	·	·
CC(N)[C@H](O)c1ccc(O)c(O)c1 (some centres undefined)	–	89	–	–	·	·
O=C(COc1ccccc1)N1CCN(Cc2cccc(F)c2)CC1	–	–	–	–	·	·
Cc1c(Cl)cccc1NC1=NCCS1	–	–	–	–	·	·
CCN1CCN(Cc2ccc(F)c(Br)c2)CC1	–	–	–	–	·	·
CCc1ccc(CN2CCN(Cc3ccccc3F)CC2)cc1	–	71	–	–	–	–
O=c1cccc2n1CC1CC2CN(Cc2ccc(-c3ccc([N+](=O)[O-])cc3)o2)C1 (centres undefined)	–	–	–	–	·	·
SMILES	TEAD-YAP inh	MITF inh	FBW7 act	GPR151 activ	MITF confirm	AlphaScreen intf2
CCc1ccc(CN2CCN(Cc3cccc(Cl)c3)CC2)cc1	–	64	–	–	–	–
COc1cccc2sc(N(CCN(C)C)C(=O)Cc3ccccc3)nc12	–	–	–	–	·	·
O/N=C1\C2CN3CCN(C2)CC1(c1ccccc1)C3	–	–	–	–	·	·
COc1ccc2cc(-c3nc4ccccc4[nH]3)c(=N)oc2c1	65	–	–	–	·	·
CN1CCN(Cc2ccccc2F)CC1	–	52	–	–	–	–
O=C(COc1ccccc1)N1CCN(Cc2ccccc2F)CC1	–	55	–	–	–	–
Cc1ccc2[nH]c(=O)c3cc(C(=O)N4CCC5(CC4)OCCO5)sc3c2c1	–	–	–	–	·	·
CC(C)=CCOc1cc(C)cc2oc(=O)c3c(c12)CCC3	–	–	–	–	·	·
COc1ccccc1N1CCN(Cc2ccccc2C)CC1	–	–	–	–	·	·
Fc1cccc(CN2CCN(c3ccc(Cl)cc3)CC2)c1	–	–	–	–	·	·
O=C(CN1CCOCC1)c1cccc2ccccc12	–	56	–	–	–	–
CN1CCN(Cc2cc(Cl)ccc2[N+](=O)[O-])CC1	–	–	–	–	·	·
COc1ccc(CN2CCN(CCO)CC2)c(OC)c1	–	–	–	–	·	·
Cc1ccnc(-n2c(-c3ccc(Cl)cc3Cl)nc3ccccc3c2=O)c1	–	–	–	–	·	·
Cc1ccccc1CN1CCN(C(=O)COc2ccccc2)CC1	–	60	–	–	–	–
Cc1ccc(CN2CCN(Cc3ccccc3C)CC2)cc1	–	56	–	–	–	–
O=C(Nc1ccc(Br)cc1C(=O)c1ccccc1)c1cccc(Oc2ccccc2)c1	–	–	–	–	·	·
Cc1cccc(CN2CCN(C(=O)COc3ccccc3)CC2)c1	–	53	–	–	–	–
Fc1cccc(CCNCc2ccccn2)c1	–	62	–	–	–	–

Assay outcomes (PubChem)
